Experimental data as given in the supplement of paper PMC10981050.
“And” between values parts separate entries of the source, which are not always exact repeats. Equal values may be shown once. Where a name gives a salt, the structure may show the parent alone.

Assays:
Assay in all cases: cell viability relative to vehicle control; higher = less cytotoxic
Conditions in all cases: 10 µM
K562 = test system: K562
Method in brief: (§1)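 Each screen used CRISPR-edited mutant and wild-type clones from four leukaemia lines. Compounds were acoustically dispensed at a single 10 µM dose, and CellTiter-Glo luminescence was read after 48 h with the supernatant first removed. Viability was analysed in Genedata Screener and given as percent of the on-plate vehicle control.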

MARIMO = test system: MARIMO
Method in brief: as §1

MOLM14 = test system: MOLM14
Method in brief: as §1

OCI-AML2 = test system: OCI-AML2
Method in brief: as §1

Structure (SMILES) | cell viability (K562; SRSF2 genotype: SRSF2 P95H/wt) | cell viability (K562; SRSF2 genotype: SRSF2 wt/wt) | cell viability (MARIMO; SRSF2 genotype: SRSF2 P95H/wt) | cell viability (MARIMO; SRSF2 genotype: SRSF2 wt/wt) | cell viability (MOLM14; SRSF2 genotype: SRSF2 P95H/wt) | cell viability (MOLM14; SRSF2 genotype: SRSF2 wt/wt) | cell viability (OCI-AML2; SRSF2 genotype: P95H/wt) | cell viability (OCI-AML2; SRSF2 genotype: wt/wt)
COc1cc(CCC(C)=O)ccc1O [Vanillylacetone] | 104% and 93.6% | 91.8% | 100% | 108% | 101% | 101% | 97.8% | 108%
CCCCCOC(=O)Nc1nc(=O)n([C@@H]2O[C@H](C)[C@@H](O)[C@H]2O)cc1F [Capecitabine (Xeloda)] | 102% and 99.8% | 104% | 99.7% | 108% | 101% | 101% | 92.8% | 99.2%
C[C@](N)(Cc1ccc(O)c(O)c1)C(=O)O [Methyldopa (Aldomet)] | 90.6% and 100% | 100% | 97.2% | 104% | 98.3% | 101% | 98.4% | 96.6%
CCC(=O)NS(=O)(=O)c1ccc(-c2c(-c3ccccc3)noc2C)cc1 [Parecoxib Sodium] | 102% and 91.9% | 100% | 101% | 104% | 93.4% | 104% | 92.3% | 97.3%
COCCNCc1ccc(-c2cc3nccc(Oc4ccc(NC(=O)C5(C(=O)Nc6ccc(F)cc6)CC5)cc4F)c3s2)nc1 [Sitravatinib (MGCD516)] | 14.2% and 25.4% | 10.6% | 67.2% | 78.5% | 5.4% | 8.33% | 14.1% | 27.3%
COc1cc(C(C)=O)ccc1OCCCN1CCC(c2noc3cc(F)ccc23)CC1 [Iloperidone (Fanapt)] | 81.7% and 86.8% | 86.3% | 68.2% | 90.2% | 85.9% | 88.5% | 71.4% | 83.4%
CCN(CC)CCOC(=O)c1ccc(N)cc1 [Procaine] | 100% and 99% | 102% | 99.6% | 108% | 107% | 105% | 104% | 101%
Cc1onc(-c2ccccc2Cl)c1C(=O)N[C@@H]1C(=O)N2[C@@H]1SC(C)(C)[C@@H]2C(=O)O [Cloxacillin sodium] | 102% and 109% | 97.6% | 102% | 106% | 102% | 106% | 105% | 108%
OC(c1cc(C(F)(F)F)nc2c(C(F)(F)F)cccc12)C1CCCCN1 (stereo not drawn) [Mefloquine HCl] | 0.97% and 1.02% | 0.97% | 0.56% | 0.87% | 0.48% | 0.44% | 0.35% | 1.68%
CCOC(=O)CC(=O)N1CCSC1COc1ccccc1OC (stereo not drawn) [Moguisteine] | 99.2% and 102% | 97.3% | 98.3% | 108% | 100% | 105% | 105% | 92%
Cc1[nH]c(/C=C2\C(=O)Nc3ccc(S(=O)(=O)N(C)c4cccc(Cl)c4)cc32)c(C)c1C(=O)N1CCN(C)CC1 | 62.4% and 64.8% | 80.7% | 50.9% | 53.2% | 0.26% | 64.6% | 0.09% | 0.12%
CC(C)c1nc(N(C)S(C)(=O)=O)nc(-c2ccc(F)cc2)c1/C=C/[C@@H](O)C[C@@H](O)CC(=O)O [Rosuvastatin Calcium] | 103% and 107% | 101% | 94.8% | 96.5% | 112% | 105% | 105% | 102%
CC(C)=CCC[C@@](C)(O)[C@H]1CC[C@@]2(C)[C@@H]1[C@H](O)C[C@@H]1[C@@]3(C)CC[C@H](O)C(C)(C)C3CC[C@]12C (stereo partly drawn) [(20R)-Protopanaxdiol] | 109% and 101% | 96% | 103% | 105% | 106% | 102% | 103% | 101%
C=CC[N+]1([C@H]2C[C@H]3[C@@H]4CC[C@H]5C[C@H](O)[C@@H](N6CCOCC6)C[C@]5(C)[C@H]4CC[C@]3(C)[C@H]2OC(C)=O)CCCC1 [Rocuronium bromide] | 98.3% and 90.4% | 91.2% | 90.3% | 95.3% | 103% | 96.7% | 88.1% | 99.3%
CC1=C(C(=O)OCCN(Cc2ccccc2)c2ccccc2)C(c2cccc([N+](=O)[O-])c2)C(P2(=O)OCC(C)(C)CO2)=C(C)N1 (stereo not drawn) [Efonidipine] | 78.8% and 87.3% | 83.7% | 95.5% | 98.4% | 82.2% | 95.7% | 104% | 82.3%
O=C1c2ccccc2C(=O)c2c1ccc(O)c2O [Alizarin] | 101% and 104% | 101% | 103% | 99.5% | 97% | 102% | 101% | 93%
C=C1CC[C@H]2O[C@]2(C)CC[C@@H]2[C@@H]1CC2(C)C [Caryophyllene oxide] | 100% and 97% | 105% | 102% | 105% | 103% | 107% | 112% | 98%
OC1COC(O)C(O)C1O (stereo not drawn) [L(+)-Arabinose] | 102% and 92.9% | 96.7% | 108% | 112% | 95.5% | 101% | 87.3% | 113%
Cc1ccccc1CN1C(=O)C2=C(CCN(Cc3ccccc3)C2)N2CCN=C12 | 48.2% and 48% | 44.5% | 46.4% | 43.9% | 36.8% | 44.5% | 29.3% | 32%
CN(C)c1ccc2nc3ccc(=[N+](C)C)cc-3sc2c1 [Methylene Blue] | 33.4% and 27.2% | 17.1% | 13.1% | 14.2% | 5.69% | 2.58% | 5.27% | 7.07%
C=CC(C)(O)CCC=C(C)C (stereo not drawn) [Linalool] | 100% and 105% | 107% | 101% | 105% | 103% | 104% | 109% | 97.4%

Structure (SMILES) | cell viability (K562; SRSF2 genotype: SRSF2 P95H/wt) | cell viability (K562; SRSF2 genotype: SRSF2 wt/wt) | cell viability (MARIMO; SRSF2 genotype: SRSF2 P95H/wt) | cell viability (MARIMO; SRSF2 genotype: SRSF2 wt/wt) | cell viability (MOLM14; SRSF2 genotype: SRSF2 P95H/wt) | cell viability (MOLM14; SRSF2 genotype: SRSF2 wt/wt) | cell viability (OCI-AML2; SRSF2 genotype: P95H/wt) | cell viability (OCI-AML2; SRSF2 genotype: wt/wt)
Cc1cc(C)cc(C(=O)NOCCCCCC(=O)NO)c1 | 1.41% and 17.1% | 4.57% | 7.1% | 10.6% | 0.7% | 0.46% | 2.75% | 5.29%
O=C(Nc1cccc(Nc2ncc(Br)c(NCCc3cnc[nH]3)n2)c1)N1CCCC1 | 46.5% and 64.2% | 47.1% | 49.8% | 45.4% | 5.3% | 3.38% | 4.66% | 10.9%
CCN(CC)C(=S)SSC(=S)N(CC)CC [Disulfiram (Antabuse)] | 42.7% and 53.4% | 53.3% | 14% | 14.4% | 27.1% | 32.5% | 14% | 20.8%
NS(=O)(=O)c1cc(Cl)c(Cl)c(S(N)(=O)=O)c1 [Dichlorphenamide (Diclofenamide)] | 108% and 97% | 95.9% | 91.9% | 102% | 105% | 99.6% | 93.4% | 103%
O=C(/C=C/c1ccc(O)c2c1[C@H](C(=O)O[C@H](Cc1ccc(O)c(O)c1)C(=O)O)[C@@H](c1ccc(O)c(O)c1)O2)O[C@H](Cc1ccc(O)c(O)c1)C(=O)O [Salvianolic acid B] | 96.5% and 101% | 101% | 101% | 108% | 96.7% | 103% | 98.9% | 97.8%
CC/C(=C(\c1ccc(O)cc1)c1ccc(OCCN(C)C)cc1)c1ccccc1 [4-Hydroxytamoxifen] | 27.4% and 32.6% | 28% | 55.8% | 53.5% | 32.9% | 27.8% | 22.6% | 39.5%
O=C1NC(=O)/C(=C/c2cccc(C(F)(F)F)c2)S1 | 107% and 103% | 110% | 105% | 94.9% | 97.4% | 102% | 111% | 104%
C[C@]12C=CC(=O)C=C1CC[C@@H]1[C@@H]2[C@@H](O)C[C@@]2(C)[C@H]1CC[C@]2(O)C(=O)CO [Prednisolone] | 105% and 98.9% | 106% | 101% | 103% | 98.5% | 96.3% | 91.1% | 111%
CCCCCCCCCCCCN1CCCCCC1=O [Laurocapram] | 82.4% and 87.5% | 93.1% | 80.5% | 86.3% | 80.8% | 90.8% | 70.4% | 73.7%
COc1cc(N2CCN(C)CC2)ccc1Nc1ncc2c(n1)N(C)c1ccccc1C(=O)N2 | 83.4% and 82.7% | 78.9% | 97.7% | 90.1% | 78.1% | 91.3% | 83.3% | 73.2%
O=C(C=Cc1cccnc1)c1ccncc1 | 81.1% and 89% | 77.7% | 64.4% | 62.8% | 19.3% | 18.4% | 16.8% | 28.9%
O=c1sn(-c2cccc3ccccc23)c(=O)n1Cc1ccccc1 [Tideglusib] | 77.4% and 78.3% | 82.9% | 70.7% | 79.9% | 55.5% | 68.8% | 54.7% | 53.3%
COc1c(C)c(C(=O)c2ccc(N)c(C(=O)O)c2)n2ccccc12 | 106% and 97.6% | 101% | 102% | 110% | 105% | 108% | 97.6% | 106%
CC(=O)c1ccccc1 [Acetophenone] | 98.7% and 89.7% | 91.4% | 84.5% | 91.5% | 90.6% | 91.1% | 85.3% | 83.6%
COc1ccccc1-c1cc(Nc2cccc(CS(N)(=O)=O)c2)ncn1 | 90.2% and 89.9% | 91.5% | 29.4% | 45.6% | 26.5% | 5.12% | 18.1% | 30%
Cc1c(OCC(F)(F)F)ccnc1C[S+]([O-])c1nc2ccccc2[nH]1 (stereo not drawn) [Lansoprazole] | 98% and 96.2% | 90% | 98.6% | 104% | 103% | 95.5% | 91.7% | 102%
CC(C)(C)NCC(O)c1ccc(O)c(CO)c1 (stereo not drawn) [Salbutamol] | 104% and 102% | 110% | 108% | 107% | 99.4% | 106% | 101% | 97.1%
C=C(C)[C@@H]1CC[C@]2(C(=O)O)CC[C@]3(C)[C@H](CC[C@@H]4[C@@]5(C)CCC(=O)C(C)(C)[C@@H]5CC[C@]43C)[C@@H]12 [Betulonic acid] | 45.2% and 68% | 61.4% | 34.2% | 20.9% | 43.6% | 32.2% | 29.6% | 17.1%
CC[C@@H]1/C=C(\C)C[C@H](C)C[C@H](OC)[C@H]2O[C@@](O)(C(=O)C(=O)N3CCCC[C@H]3C(=O)O[C@H](/C(C)=C/[C@@H]3CC[C@@H](O)[C@H](OC)C3)[C@H](C)[C@@H](O)CC1=O)[C@H](C)C[C@@H]2OC [Ascomycin (FK520)] | 75.8% and 83% | 83.6% | 86.6% | 96.8% | 89.1% | 89.1% | 95.8% | 93.5%
Cc1cc(NC(=O)Nc2ccc(N(C)C)cc2)c2cc(F)cc(F)c2n1 | 89.9% and 95.8% | 93.1% | 98.3% | 109% | 102% | 105% | 83.8% | 94.9%
